For the experiment, the system named is MDA-MB-468 breast. As to the kind of experiment: NCI-60 one-dose screen, 48 h (100 = growth as untreated, 0 = no growth, -100 = all killed). Particulars: 10 µM unless noted.

The panel holds about 83,000 compounds, 20% with a hit somewhere; the sample as a whole holds those more often.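 Growth was measured after 48 h exposure to one concentration of compound in 96-well plates. Values under 10 count as active.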 Values without a mark were called inactive. Active and inactive are the calls of the source.

Take `c1ccc(-c2cccc(-c3ccccn3)n2)nc1`: the growth was -15.6% (active).

Consider `O=C(c1nc2ccccc2[nH]1)C1C(c2cccc([N+](=O)[O-])c2)C2CC3CCCCC3N2[C@@]12C(=O)Nc1cc(Cl)ccc12` (some centres not stated), for which the growth was 1.53% (active).

Take `CN(CCc1ccccc1)C(=S)N(C(=O)c1ccc([N+](=O)[O-])cc1)c1ccc(Cl)cc1`: the growth is 37.4%.

As for `Nc1nnc(C(=O)c2cnc3n(c2=O)CCCCC3)s1`, the growth was 90.4%.

As to `COC(=O)[C@H]1[C@H](OC)[C@@H](OC(=O)/C=C/c2ccncc2)CC2CN3CCc4c([nH]c5cc(OC)ccc45)[C@@H]3C[C@@H]21` (some centres not stated), the growth was 53.6%.

For `Cc1cc(N/N=C/c2nc(-c3ccccc3)oc2C)c2cc(Br)ccc2n1`, the growth is 35.7%.

For the molecule `O=C(CCCCNC(=O)c1cc(=O)c(O)co1)Nc1ccccc1`, the growth was 35%.

As for `CCOC(=O)CN(c1sc(C)c(C)c1C(=O)OCC)S(=O)(=O)c1ccc(C)cc1`, the growth was 89.6%.

In the case of `CC(C)(C)c1[nH]nc2c1C(c1cc3ccccc3[nH]c1=O)Nc1cc(C(=O)Nc3ccc(Cl)cc3)ccc1N2` (configuration not stated), the growth is -15.9% (active).

For `CC(=O)O[C@H]1C[C@@H]2C(C)(C)C(=O)CC[C@@]2(C)c2ccc(C(C)C)cc21`, the growth was 105%.

Take `O=C(CC1Sc2ccccc2NC1=O)NNc1cccc(Cl)c1Cl` (configuration not stated): the growth was 95.2%.

Regarding `COc1cc(OC)c(/C=C/c2ccc3ccccc3[n+]2C)c(OC)c1`, the growth was -13.7% (active).

Turning to `COc1ccc(Nc2ccnc(N3CCN(c4ccnc5cc(Cl)ccc45)CC3)n2)cc1`, the growth is -16% (active).

In the case of `COc1cc(-c2cc(-c3ccc(Nc4ncnc5cc(Cl)ccc45)cc3)nc(N3CCCCC3)n2)cc(OC)c1OC`, the growth was 107%.

For the molecule `COc1ccc(/C=N/C2=C(C#N)C(c3ccccc3)c3c(ccc4ccccc34)O2)cc1` (configuration not stated), the growth was -3.92% (active).

On to `O=C1C=C(O)c2ccccc2C1=O.[Ag]`, for which the growth was 99%.

Turning to `COc1ccc(C(C)=C(c2ccc(OCCN3CCCCCC3)cc2)c2ccc(OCCN3CCCCCC3)cc2)cc1`, the growth is -69.5% (active).

As to `CCC1(C)OC(=O)NC1=O` (configuration not stated), the growth is 107%.

Regarding `CC(C)C(=O)OCCOc1ccc(C(C)(C)C)cc1`, the growth is 102%.

For `COc1cc(/C=C2\CN(C)C/C(=C\c3cc(CN4CCOCC4)c(O)c(OC)c3)C2=O)cc(CN2CCOCC2)c1O`, the growth is 38.8%.

As for `[O-][N+](=Nc1cccc(Cl)c1)c1cccc(Cl)c1`, the growth is -25% (active).

For the molecule `COc1cc(-c2nn(C(C)(C)C)cc2-c2ccnc(NCCCNS(=O)(=O)c3ccc(C)cc3)n2)ccc1Cl`, the growth is 79%.

Consider `O=C(CN1C(=O)S/C(=C\C(Cl)=C\c2ccccc2)C1=O)NC1CCS(=O)(=O)C1` (configuration not stated), for which the growth was 8.17% (active).

Take `CN(c1ccc(Br)cc1)S(=O)(=O)c1ccc(-c2cnc(C3CC3)o2)cc1`: the growth was 11.7%.

Turning to `COC(=O)C1CCCN(S(=O)(=O)/N=C2\NC(=O)NC2=C(Cl)Cl)C1` (configuration not stated), the growth is 32.8%.

Regarding `Cc1cc(C(=O)NN)c(C#N)c(=O)[nH]1`, the growth is 122%.

`CCN1C(=O)N(CC)C2NC(SC)=NC21` (configuration not stated): the growth is 103%.

`NCCN1CCNCC1`: the growth was 95.2%.

In the case of `C=C(c1ccc(N(C)C)cc1)c1ccc(N(C)C)cc1`, the growth is -30.9% (active).

Consider `COc1ccc(-c2cc(-c3ccc(Cl)cc3)nc(SCCCCCCC(=O)NO)n2)cc1OC`, for which the growth is 55.2%.

On to `O=C1Nc2ccc(Cl)cc2/C1=C/c1ccc[nH]1`, for which the growth is -19.6% (active).

On to `CCc1cccc2c1S/C(=C/c1ccc(Cl)cc1)C2=O`, for which the growth is 93.6%.

With `CO[C@@]12[C@@H]3NC3CN1C1=C(C(=O)C(N)=C(C)C1=O)[C@@H]2COC(N)=O` (some centres not stated), the growth was -14.1% (active).

Consider `Cc1nc2ccc(Nc3nc(NCCN4CCOCC4)nc(Nc4ccc(F)cc4)n3)cc2n1Cc1ccccc1`, for which the growth is 14%.

As for `OCc1cccnc1`, the growth is 102%.

As to `CN(C)Cc1cccs1`, the growth is 87.2%.

For the molecule `NC1=C(Br)C(=O)c2ncccc2C1=O`, the growth is -14.8% (active).

Consider `Nc1ccc(F)c(Cl)c1F`, for which the growth was 92.5%.

As for `N=c1c2c(-c3ccccc3)c(-c3ccccc3)oc2ncn1NC(=O)c1cccnc1`, the growth is 105%.

With `O=C(NC1C(O)OC(CO)C(O)C1O)NS(=O)(=O)c1ccc(Cl)cc1` (configuration not stated), the growth is 108%.

Consider `COc1ccc(CCNC(=S)NN)cc1OC`, for which the growth is 128%.

Turning to `O=C(/C(=C\c1c(-c2ccccc2)[nH]c2ccccc12)S(=O)(=O)c1ccccc1)c1ccccc1`, the growth was 32.9%.
